Results as given in PubChem BioAssay (NCATS).
Inconclusive results are not listed. Unmarked numbers belong to inactive results. Active and inactive are the calls of the source. Calls follow the shape of the dose curve; as a rule, active = well fitted inhibition curve with a large enough effect; inconclusive = small, poorly fitted or top-dose-only effect; inactive = flat fitted curve, though single readings scatter.

Experiments:
[1] = qHTS profiling for inhibitors of Plasmodium falciparum proliferation (AID 504749); also: nearly all actives have a fitted effect of over 60% in size;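 as to activity, negative = inhibition: 0% = DMSO vehicle and full inhibition = artemisinin control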; conditions: P. falciparum in erythrocytes, SYBR Green DNA, 72 h
Outline: (§1)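 In a 72 h erythrocytic culture (37 C, humidified, 5% CO2) at 2.5% hematocrit and 0.3% starting parasitemia, compounds were tested; SYBR Green I in detergent lysis buffer stained parasite DNA overnight.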

3D7 = assay: as above; conditions: P. falciparum in erythrocytes, SYBR Green DNA, 72 h; series mostly up to 28.7 µM
Outline: as §1

AA1029 = assay: as above; conditions: P. falciparum in erythrocytes, SYBR Green DNA, 72 h; series mostly up to 28.7 µM
Outline: as §1

7G8 = assay: as above; conditions: P. falciparum in erythrocytes, SYBR Green DNA, 72 h; series mostly up to 28.7 µM
Outline: as §1

[2] = at 12.8 µM (top of the series), parasite line A
[3] = at 12.8 µM (top of the series), parasite line B
[4] = at 28.7 µM (top of the series), parasite line A
[5] = at 28.7 µM (top of the series), parasite line B
Potency is read from the fitted curve at half-maximal effect.

SMILES: CC(C)(C(=O)c1cccnc1)c1cccnc1
- activity, negative = inhibition [1, 2]: -8.96%
- activity, negative = inhibition [1, 3]: -23.5%
- Potency (3D7): inactive
- Potency (AA1029): inactive

SMILES: CN(C)CCOc1ccccc1Cc1ccccc1
- activity, negative = inhibition [1, 4]: -13.9%
- activity, negative = inhibition [1, 5]: -12.1%
- Potency (3D7): inactive
- Potency (AA1029): 7.94 µM (active)

SMILES: Cc1cccc(C)c1NC(=O)CN1CCN(CCCC(c2ccc(F)cc2)c2ccc(F)cc2)CC1
- activity, negative = inhibition [1, 2]: -9.2%
- activity, negative = inhibition [1, 3]: -3.17%
- Potency (7G8): 4.47 µM (active)

SMILES: CCCCCCCCCCOCC(O)CN (stereo not given)
- activity, negative = inhibition [1, 4]: -16.8%
- Potency (3D7): inactive
- Potency (7G8): 12.6 µM (active)

SMILES: CCCOC(C(=O)OC1CCN(C)CC1)(c1ccccc1)c1ccccc1
- activity, negative = inhibition [1, 4]: -18.3%
- Potency (7G8): 11.2 µM (active)

SMILES: CCOC(=O)/C=C(C)/C=C/C=C(C)/C=C/c1c(C)cc(OC)c(C)c1C
- Potency (7G8): 12.6 µM (active)

SMILES: CCCCCCCCCCCCCCCCCC(=O)OCC(O)CO (stereo not given)
- activity, negative = inhibition [1, 4]: 5.19%
- activity, negative = inhibition [1, 5]: 11.8%
- Potency (7G8): inactive
- Potency (AA1029): inactive

SMILES: CO/N=C1\CN(c2nc3c(cc2F)c(=O)c(C(=O)O)cn3C2CC2)CC1CN (stereo not given)
- Potency (3D7): 10 µM (active)
- Potency (7G8): 7.94 µM (active)
- Potency (AA1029): 7.94 µM (active)

SMILES: C=C(CC)C(=O)c1ccc(OCC(=O)O)c(Cl)c1Cl
- Potency ([1]; parasite line A): 12.6 µM (active)
- Potency (7G8): 14.1 µM (active)

SMILES: CN1CCC[C@@H]1c1cccnc1
- activity, negative = inhibition [1, 4]: 3.02%
- Potency (3D7): inactive
- Potency (7G8): inactive
- Potency (AA1029): inactive

SMILES: CCCCc1nc(Cl)c(CO)n1Cc1ccc(-c2ccccc2-c2nn[nH]n2)cc1
- Potency ([1]; parasite line B): 12.6 µM (active)
- Potency (3D7): 5.62 µM (active)
- Potency (7G8): 6.31 µM (active)
- Potency (AA1029): 10 µM (active)

SMILES: Cc1ccc(O)c2ncccc12
- activity, negative = inhibition [1, 5]: -28.2%
- Potency (7G8): inactive
- Potency (AA1029): inactive

SMILES: CC(=O)OCC(=O)[C@@]1(OC(C)=O)[C@@H](C)C[C@H]2[C@@H]3C[C@H](F)C4=CC(=O)C=C[C@]4(C)[C@@]3(F)[C@@H](O)C[C@@]21C
- activity, negative = inhibition [1, 4]: -18.2%
- Potency (3D7): inactive
- Potency (7G8): 8.91 µM (active)
- Potency (AA1029): inactive

SMILES: CN(C)C(=S)SC(=S)N(C)C
- Potency (3D7): 11.2 µM (active)
- Potency (7G8): 6.31 µM (active)

SMILES: CNCCC=C1c2ccccc2CCc2ccccc21
- activity, negative = inhibition [1, 4]: -6.28%
- Potency (3D7): inactive
- Potency (7G8): 11.2 µM (active)
- Potency (AA1029): 4.47 µM (active)

SMILES: COc1cccc(CCc2ccccc2OCC(CN(C)C)OC(=O)CCC(=O)O)c1 (stereo not given)
- Potency ([1]; parasite line B): 6.31 µM (active)
- Potency (3D7): 10 µM (active)
- Potency (7G8): 0.631 µM (active)
- Potency (AA1029): 3.98 µM (active)

SMILES: NC(CS)C(=O)O (stereo not given)
- Potency (7G8): 1.78 µM (active)
- Potency (AA1029): 15.8 µM (active)

SMILES: CN(C)CC/C=C1\c2ccccc2Sc2ccc(Cl)cc21
- Potency ([1]; parasite line B): 8.91 µM (active)
- Potency (3D7): inactive
- Potency (7G8): 12.6 µM (active)

SMILES: CC(O)C(=O)O (stereo not given)
- activity, negative = inhibition [1, 4]: 1.12%
- activity, negative = inhibition [1, 5]: 5.39%
- Potency (7G8): inactive
- Potency (AA1029): inactive

SMILES: c1ccc(-c2ccc(C(c3ccccc3)n3ccnc3)cc2)cc1 (stereo not given)
- Potency ([1]; parasite line B): 11.2 µM (active)
- Potency (7G8): 2 µM (active)

SMILES: CCCCC(CC)CN=C(N)NC(N)=NCCCCCCN=C(N)NC(N)=NCC(CC)CCCC (stereo not given)
- Potency ([1]; parasite line A): 1 µM (active)
- Potency (3D7): 1.58 µM (active)
- Potency (7G8): 0.316 µM (active)
- Potency (AA1029): 1.41 µM (active)

SMILES: CC(C)NC[C@@H](O)COc1cccc2ccccc12
- activity, negative = inhibition [1, 4]: 4.7%
- Potency (3D7): inactive
- Potency (7G8): 5.62 µM (active)
- Potency (AA1029): 11.2 µM (active)

SMILES: O=C(CCCN1CCC(O)(c2ccc(Br)cc2)CC1)c1ccc(F)cc1
- Potency (3D7): 5.62 µM (active)
- Potency (7G8): 2.82 µM (active)

SMILES: C[C@@H]1C(=O)NC2=Nc3cccc(Cl)c3CN21
- activity, negative = inhibition [1, 5]: -2.54%
- Potency (3D7): inactive
- Potency (7G8): inactive
- Potency (AA1029): inactive

SMILES: CCN(CC)CCNC(=O)COc1ccc(Cl)cc1
- Potency (3D7): inactive

SMILES: CC(C)COC(=O)c1ccc(N)cc1
- activity, negative = inhibition [1, 5]: -17.5%
- Potency (3D7): inactive
- Potency (7G8): inactive
- Potency (AA1029): inactive

SMILES: CCN(CC)CCOc1ccc(C(O)(Cc2ccc(Cl)cc2)c2ccc(C)cc2)cc1 (stereo not given)
- Potency (7G8): 5.01 µM (active)
- Potency (AA1029): 11.2 µM (active)

SMILES: C[C@@H]1CN(CCCn2c3ccccc3c3ccccc32)C[C@H](C)N1
- Potency ([1]; parasite line A): 10 µM (active)
- Potency (7G8): 4.47 µM (active)
- Potency (AA1029): 4.47 µM (active)

SMILES: O=C1[C@H]2CCCC[C@H]2C(=O)N1CCCCN1CCN(c2nsc3ccccc23)CC1
- activity, negative = inhibition [1, 4]: -3.99%
- activity, negative = inhibition [1, 5]: 7.58%
- Potency (AA1029): inactive

SMILES: CCCCCCCCCCCCCCNCCO
- Potency ([1]; parasite line A): 10 µM (active)
- Potency (7G8): 10 µM (active)

SMILES: Oc1ccc(Cl)c2cccnc12
- activity, negative = inhibition [1, 4]: -27%
- Potency (AA1029): inactive

SMILES: O=C1OCCN1/N=C/c1ccc([N+](=O)[O-])o1
- Potency (7G8): 10 µM (active)
- Potency (AA1029): 10 µM (active)

SMILES: CC[N+](CC)(CCNC(=O)C(=O)NCC[N+](CC)(CC)Cc1ccccc1Cl)Cc1ccccc1Cl
- Potency ([1]; parasite line A): 1.12 µM (active)
- Potency ([1]; parasite line B): 0.794 µM (active)
- Potency (7G8): 7.94 µM (active)
- Potency (AA1029): 2.82 µM (active)

SMILES: COc1ccc(C2C(=O)c3ccccc3C2=O)cc1
- activity, negative = inhibition [1, 4]: 3.83%
- Potency (3D7): inactive
- Potency (7G8): inactive
- Potency (AA1029): inactive

SMILES: CCOc1ccc(Cc2nccc3cc(OCC)c(OCC)cc23)cc1OCC
- activity, negative = inhibition [1, 3]: -21.6%
- Potency (7G8): inactive
- Potency (AA1029): inactive

SMILES: Oc1ccc(O)cc1
- Potency (3D7): 8.91 µM (active)
- Potency (AA1029): inactive

SMILES: O=C(Nc1ccc(Oc2ccc(Cl)cc2)c(Cl)c1)c1cc(I)cc(I)c1O
- Potency (3D7): inactive
- Potency (AA1029): inactive
